Potency and outcome data for seven molecules are collected here from PubChem BioAssay (Tox21).

Structures are written as SMILES. Unmarked numbers belong to inactive results. The source made the active and inactive calls. Unless noted, calls follow the shape of the dose curve; as a rule, active = well fitted curve in the direction sought with a large enough effect in the repeat runs; inconclusive = weak or mixed curves; inactive = no such curve, though single readings can be large; an effect the other way counts as inactive or inconclusive.

A short description of test [1]: qHTS assay for small molecule agonists of the p53 signaling pathway (AID 651631; calls by dose curve; also: nearly all actives have a fitted effect of over 15% in size). In short, it runs like this: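 Testing took place in human colorectal HCT-116 cells with stable p53RE-driven beta-lactamase. After 16 h of compound exposure at 37 °C, a FRET substrate was added and fluorescence recorded 2 h later.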
For orientation: qHTS replaces the single test concentration by a dilution series.

Test [2] can be described thus: qHTS assay for small molecules that induce genotoxicity in human embryonic kidney cells expressing luciferase-tagged ATAD5 (AID 651632). Also: nearly all actives have a fitted effect of over 15% in size. In short, it runs like this:
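Luminescent reporter readout, HEK293T ATAD5-luc line: 16 hr drug exposure (37C, 5% CO2) followed by Amplite, 30 min RT.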

A short description of test [3]: qHTS assay for small molecule agonists of the p53 signaling pathway - cell viability (AID 651633; calls by dose curve; also: series mostly up to about 83 µM; nearly all actives have a fitted effect of over 30% in size). In short, it runs like this: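 p53RE-bla cells were treated with compound for 16 hours at 37 C. Cytotoxicity was then measured as CellTiter-Glo luminescence after 30 min at room temperature.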
Test [4] is described as follows: qHTS assay for small molecules that induce genotoxicity in human embryonic kidney cells expressing luciferase-tagged ATAD5 - cell viability (AID 651634; calls by dose curve; also: nearly all actives have a fitted effect of over 25% in size). In short, it runs like this: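 Viability read: CellTiter-Fluor fluorescence, 30 min at 37C. Cells: HEK293T, luciferase-tagged ATAD5. Exposure: 15.5 hr, 37C, 5% CO2, compound or DMSO vehicle.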
Test [5] is described as follows: qHTS assay for small molecule disruptors of the mitochondrial membrane potential - cell viability (AID 720634; calls by dose curve;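 also: human HepG2 liver cancer cells; series mostly up to about 83 µM; nearly all actives have a fitted effect of over 20% in size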). In short, it runs like this:
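HepG2, 1 hr compound, 37 C. ATP luminescence via CellTiter-Glo, 30 min RT, same well as m-MPI.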

Test [6] in a line: qHTS assay for small molecule disruptors of the mitochondrial membrane potential (AID 720635). Also: potency is read from the fitted curve at half-maximal effect. In a few lines:
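HepG2 cells exposed to compound 1 hr at 37C, then Mito-MPS dye 30 min. Ratio read of aggregate (540/590 nm) versus monomer (490/535 nm) fluorescence.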

Test [7] in a line: qHTS assay to test for compound auto fluorescence at 590 nm (red) in HepG2 cells (AID 720674). In a few lines:
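Seeding: 2,000 HepG2 cells/well, MEM/10% FBS, overnight 37 C. Dosing: compound vs DMSO. Incubation: 1 hr, 37 C, 5% CO2. Read: fluorescence 540 ex/590 em, Rose Bengal sodium as red reference.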

The nature of test [8]: qHTS assay to test for compound auto fluorescence at 535 nm (green) in HepG2 cells (AID 720675).
Test [9] is described as follows: qHTS assay to test for compound auto fluorescence at 460 nm (blue) in HEK293 cells (AID 720678). In short, it runs like this: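 Intrinsic compound fluorescence is recorded in live HEK293 cultures after overnight incubation at 37C, 5% CO2, using excitation 405 nm and emission 460 nm. Values are referenced to triamterene.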
Test [10] is described as follows: qHTS assay to test for compound auto fluorescence at 590 nm (red) in HEK293 cells (AID 720679). In short, it runs like this:
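Red autofluorescence, HEK293 cells: 2,000 cells/well; attach 4-5 hr 37C; add 23 nL cpd or DMSO; incubate o/n 37C 5% CO2; read Ex540/Em590; Rose Bengal sodium reference.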

A short description of test [11]: qHTS assay to test for compound auto fluorescence at 535 nm (green) in HEK293 cells (AID 720680).
Test [12] can be described thus: qHTS assay to test for compound auto fluorescence at 460 nm (blue) in HEK293 cell free culture (AID 720681). In a few lines:
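Compounds were added to cell-free DMEM with 10% FBS and fluorescence read directly. The blue channel used 405 nm excitation and 460 nm emission, with triamterene as the reference fluorophore.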

Test [13] can be described thus: qHTS assay to test for compound auto fluorescence at 535 nm (green) in HEK293 cell free culture (AID 720682). In a few lines:
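DMEM + 10% FBS, cell-free; cpd or DMSO pinned in; Ex485/Em535 read; output as fluorescein-equivalent signal.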

Test [14] is described as follows: qHTS assay to test for compound auto fluorescence at 590 nm (red) in HEK293 cell free culture (AID 720683). In a few lines:
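Cell-free wells of DMEM with 10% FBS received compound, and intrinsic fluorescence was read at excitation/emission 540/590 nm. Values expressed as equivalence to Rose Bengal sodium.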

Test [15] in a line: qHTS assay to test for compound auto fluorescence at 590 nm (red) in HepG2 cell free culture (AID 720684). In a few lines: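 Compound was pinned into wells holding MEM with 10% FBS and no cells, and red fluorescence was read at Ex/Em 540/590 nm. Signal is expressed as auto fluorescence equivalency relative to Rose Bengal sodium.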
Test [16] in a line: qHTS assay to test for compound auto fluorescence at 460 nm (blue) in HepG2 cell free culture (AID 720685). In a few lines:
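Compound (23 nL) or DMSO pinned into cell-free MEM with 10% FBS; blue fluorescence read at 405/460 nm excitation/emission, expressed as auto-fluorescence equivalency to triamterene.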

A short description of test [17]: qHTS assay to test for compound auto fluorescence at 535 nm (green) in HepG2 cell free culture (AID 720686).
Test [18] in a line: qHTS assay to test for compound auto fluorescence at 460 nm (blue) in HepG2 cells (AID 720687). In short, it runs like this:
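HepG2 cells in MEM with 10% FBS, attached overnight at 37 C, were exposed to compound or DMSO for 1 hr at 37 C, 5% CO2. Blue fluorescence was read at 405/460 nm, with triamterene as reference fluorophore.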

Test [19] deals with Glucocorticoid receptor (Homo sapiens) (UniProt P04150). The test is described as follows: qHTS assay to identify small molecule agonists of the glucocorticoid receptor (GR) signaling pathway (AID 720691; active = well fitted activation curve with a large enough effect in the signal ratio in the repeat runs, not every such curve was filed as active; inconclusive = weak or mixed curves, or effect the other way; inactive = no such curve, though single readings can be large or run the other way; the % refers to the signal ratio; also: potency is read from the fitted curve at half-maximal effect). In short, it runs like this:
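qHTS in GR-bla HeLa cells: 4 h settling at 37 C/5% CO2, 18 h compound incubation at 37 C, 2 h LiveBLAzer B/G FRET substrate at room temperature, fluorescence intensity measured.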

The target is the same in test [20]. The test is described as follows: qHTS assay to identify small molecule antagonists of the glucocorticoid receptor (GR) signaling pathway (AID 720692; active = well fitted inhibition curve with a large enough effect in the signal ratio in the repeat runs, not every such curve was filed as active; inconclusive = weak or mixed curves, or effect the other way; inactive = no such curve, though single readings can be large or run the other way; the % refers to the signal ratio). In a few lines: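 Inhibition of glucocorticoid signalling is measured in HeLa cells with a GRE-controlled beta-lactamase reporter; cells are co-treated with compound and 5 nM dexamethasone (final) for 18 h before FRET substrate readout.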

Sequence of Glucocorticoid receptor (Homo sapiens) (P04150 whole entry, looked up): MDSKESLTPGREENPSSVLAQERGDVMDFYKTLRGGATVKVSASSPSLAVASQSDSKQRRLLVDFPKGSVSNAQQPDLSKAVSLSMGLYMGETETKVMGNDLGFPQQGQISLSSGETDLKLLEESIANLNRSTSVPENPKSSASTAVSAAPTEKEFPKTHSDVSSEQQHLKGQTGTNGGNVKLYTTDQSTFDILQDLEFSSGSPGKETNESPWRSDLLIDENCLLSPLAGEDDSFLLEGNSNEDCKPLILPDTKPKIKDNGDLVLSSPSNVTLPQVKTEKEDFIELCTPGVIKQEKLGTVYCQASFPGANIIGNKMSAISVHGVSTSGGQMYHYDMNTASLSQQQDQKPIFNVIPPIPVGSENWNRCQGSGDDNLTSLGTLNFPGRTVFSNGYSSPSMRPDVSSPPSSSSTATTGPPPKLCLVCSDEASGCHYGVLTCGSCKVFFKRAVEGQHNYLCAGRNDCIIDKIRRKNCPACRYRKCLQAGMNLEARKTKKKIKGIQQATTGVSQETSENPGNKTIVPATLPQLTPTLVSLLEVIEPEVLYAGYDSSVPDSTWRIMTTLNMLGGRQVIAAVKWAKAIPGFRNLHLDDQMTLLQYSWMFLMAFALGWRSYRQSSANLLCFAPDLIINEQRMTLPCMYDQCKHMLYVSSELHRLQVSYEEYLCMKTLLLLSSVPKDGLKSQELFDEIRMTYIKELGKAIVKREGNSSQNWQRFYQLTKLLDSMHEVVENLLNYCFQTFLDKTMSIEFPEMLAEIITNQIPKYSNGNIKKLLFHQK

On to `N[C@@H](CS)C(=O)O`, for which the Potency result in test [1], in test [2], in test [3], in test [4], in [5] and in test [9] was “inactive” in each case. Further, the Potency result in [12], in test [16] and in [18] was “inactive” throughout. In [6], the Potency was 27.7 µM (active). The call in [7], in test [8], in [10], in test [11], in [13] and in test [14] was inactive. Further, the outcome in test [15] and in [17] was inactive.

As to `CCO[Si](C)(OCC)OCC`, the Potency result in test [1], in test [2], in test [3], in test [4], in test [5] and in test [6] was “inactive” each time. The Potency entry in test [9], in test [12], in test [16], in [18] and in [19] was “inactive” in each case. Moreover, the outcome in [7], in test [8], in test [10], in test [11], in [13] and in test [14] was inactive. Further, the call in test [15] and in test [17] was inactive.

Turning to `Cc1cc(C)c(NC(=O)CN(CC(=O)O)CC(=O)O)c(C)c1Br`, the Potency result in test [1], in [2], in test [3], in test [4], in test [5] and in test [6] was “inactive” throughout. The Potency result in test [9], in [12], in test [16], in test [18] and in test [19] was “inactive” each time. For the same molecule, the outcome in test [7], in test [8], in [10], in test [11], in [13] and in test [14] was inactive. Besides, the result in test [15] and in test [17] was inactive.

In the case of `O=C(O)c1ccc[n+]([O-])c1`, the Potency result in [1], in test [2], in test [3], in [4], in [5] and in [6] was “inactive” in each case. Besides, the Potency result in test [9], in test [12], in [16], in test [18], in test [19] and in test [20] was “inactive” each time. Besides, the result in test [7], in [8], in test [10], in test [11], in test [13] and in [14] was inactive. Moreover, the molecule was classed as inactive in [15] and in [17].

`CCCCCCCCCCCCCCCCCCOCC(O)CO` (stereo not drawn): the Potency entry in test [1], in test [2], in test [3], in test [4], in test [5] and in test [6] was “inactive” in each case. The Potency result in test [9], in [12], in test [16] and in [18] was “inactive” throughout. For the same molecule, the call in test [7], in test [8], in [10], in test [11], in test [13] and in [14] was inactive. The result in test [15] and in test [17] was inactive. Also, the Potency in test [19] is 0.952 µM [inconclusive] (active).

For `COc1cccc(Br)c1`, the Potency result in [1], in test [2], in test [3], in test [4], in test [5] and in test [6] was “inactive” throughout. For the same molecule, the Potency entry in [9], in [12], in [16] and in test [18] was “inactive” each time. Besides, the outcome in [7], in [8], in test [10], in test [11], in [13] and in test [14] was inactive. The molecule was classed as inactive in test [15] and in [17].

As to `CCCCCCCCCCCCI`, the Potency entry in [1], in test [2], in [3], in [4], in test [5] and in test [6] was “inactive” in each case. For the same molecule, the Potency result in [9], in [12], in [16], in test [18], in test [19] and in test [20] was “inactive” throughout. Moreover, the outcome in [7], in [8], in [10], in [11], in [13] and in [14] was inactive. Also, the molecule was called inactive in [15] and in test [17].
